In all, about 8,300 sequences were measured (“log2 fold change of degron read counts, EGFP-low vs EGFP+ sorted cells (limma voom), compound-induced degradation”: median about -1.1, highest 2% from about 3.2 on). For the sample, the highest values were picked, then their nearest neighbours and some sequences at random.
T1: CRBN, Q96SW2
T1 chain: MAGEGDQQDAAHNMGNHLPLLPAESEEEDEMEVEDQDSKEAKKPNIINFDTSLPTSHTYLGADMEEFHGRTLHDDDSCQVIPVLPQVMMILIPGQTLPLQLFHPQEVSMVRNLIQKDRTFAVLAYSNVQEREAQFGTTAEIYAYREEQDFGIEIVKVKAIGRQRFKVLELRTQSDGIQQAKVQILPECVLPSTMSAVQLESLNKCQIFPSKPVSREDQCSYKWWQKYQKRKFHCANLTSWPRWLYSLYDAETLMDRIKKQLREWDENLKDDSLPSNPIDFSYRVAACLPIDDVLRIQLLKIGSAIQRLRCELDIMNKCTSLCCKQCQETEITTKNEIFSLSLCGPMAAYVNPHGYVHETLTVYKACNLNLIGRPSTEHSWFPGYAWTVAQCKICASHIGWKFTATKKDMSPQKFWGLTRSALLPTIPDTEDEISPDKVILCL


Target: T1, CRBN, Q96SW2
Assay: log2 fold change of degron read counts, EGFP-low vs EGFP+ sorted cells (limma voom), compound-induced degradation; higher = more compound-induced degradation of the degron-EGFP fusion; degrons are variants of IKZF1/3 zinc finger 2; compound dose not given here
Conditions: Jurkat, 18 h
[1] = compound: compound 19 (5-tert-butyl-thalidomide)
[2] = compound: compound 22 (5-morpholino-thalidomide)
[3] = compound: compound 33 (diphenyl IMiD analogue)
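Further: pooled lentiviral library of zinc finger degron-EGFP fusions in mCherry-positive Jurkat cells, FACS-sorted after compound exposure, with degron abundance counted by next-generation sequencing.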

Sequence | log2 fold change of degron read counts [1] | log2 fold change of degron read counts [2] | log2 fold change of degron read counts [3] | log2 fold change of degron read counts (compound: thalidomide)
FICNQCGACFTQKGNLLRHIKL [46F_47I_49N_50Q_52G_53A_54C_55F_67L_, Q9UKT9] | -2.25 | -1.71 | -0.536 | -1.25
FKCPICGHAFTQKGNLLRHIKL [46F_47K_49P_50I_52G_53H_54A_55F_67L_, Q9UKT9] | -2.73 | -2.8 | -3.02 | -2
FHCPICGHWFTQKGNLLRHIKL [46F_47H_49P_50I_52G_53H_54W_55F_67L_, Q9UKT9] | -1.67 | -2.48 | -1.12 | -1.62
FLCEICGAGFTQKGNLLRHIKL [46F_47L_49E_50I_52G_53A_54G_55F_67L_, Q9UKT9] | 2.55 | -0.336 | 1.28 | 0.798
FYCEICGAGFTQKGNLLRHIKL [46F_47Y_49E_50I_52G_53A_54G_55F_67L_, Q9UKT9] | 3.64 | 3.17 | 2.39 | 0.707
FECEICGAGFTQKGNLLRHIKL [46F_47E_49E_50I_52G_53A_54G_55F_67L_, Q9UKT9] | 1.97 | -1.47 | 0.9 | 1.53
FGCEICGAGFTQKGNLLRHIKL [46F_47G_49E_50I_52G_53A_54G_55F_67L_, Q9UKT9] | 2.12 | 0.308 | 1.02 | -0.108
FQCEICGAGFTQKGNLLRHIKL [46F_47Q_49E_50I_52G_53A_54G_55F_67L_, Q9UKT9] | 2.81 | 1.87 | 1.48 | 3.09
FWCEICGAGFTQKGNLLRHIKL [46F_47W_49E_50I_52G_53A_54G_55F_67L_, Q9UKT9] | 3.64 | 2.88 | 1.29 | -0.285
FGCNICGALFTQKGNLLRHIKL [46F_47G_49N_50I_52G_53A_54L_55F_67L_, Q9UKT9] | -0.269 | 0.462 | 1.6 | -0.293
FTCEICGRVFTQKGNLLRHIKL [46F_47T_49E_50I_52G_53R_54V_55F_67L_, Q9UKT9] | -2.27 | -1.55 | -0.702 | -0.137
FRCPICGRLFTQKGNLLRHIKL [46F_47R_49P_50I_52G_53R_54L_55F_67L_, Q9UKT9] | -1.83 | -0.827 | 0.758 | 0.687
FDCPICGRMFTQKGNLLRHIKL [46F_47D_49P_50I_52G_53R_54M_55F_67L_, Q9UKT9] | -0.392 | -0.463 | 1.09 | 1.7
FRCNQCGHRFTQKGNLLRHIKL [46F_47R_49N_50Q_52G_53H_54R_55F_67L_, Q9UKT9] | -2.19 | -2.67 | -2.63 | -2.17
FNCEVCGACFTQKGNLLRHIKL [46F_47N_49E_50V_52G_53A_54C_55F_67L_, Q9UKT9] | 2.1 | 0.177 | 0.1 | -0.55
FWCEVCGACFTQKGNLLRHIKL [46F_47W_49E_50V_52G_53A_54C_55F_67L_, Q9UKT9] | 3.64 | 3.77 | 2.8 | 1.25
FCCEVCGACFTQKGNLLRHIKL [46F_47C_49E_50V_52G_53A_54C_55F_67L_, Q9UKT9] | 2.54 | 2.27 | 2.88 | 2.26
FECEVCGACFTQKGNLLRHIKL [46F_47E_49E_50V_52G_53A_54C_55F_67L_, Q9UKT9] | 0.0523 | -1.58 | 1.91 | 2.18
FDCEVCGACFTQKGNLLRHIKL [46F_47D_49E_50V_52G_53A_54C_55F_67L_, Q9UKT9] | 0.736 | -1.47 | 0.552 | -0.0895
FFCEVCGACFTQKGNLLRHIKL [46F_47F_49E_50V_52G_53A_54C_55F_67L_, Q9UKT9] | 3.55 | 3.51 | 2.56 | 1.24
FACEVCGACFTQKGNLLRHIKL [46F_47A_49E_50V_52G_53A_54C_55F_67L_, Q9UKT9] | 3.76 | 2.16 | 1.45 | 0.401
FHCEVCGACFTQKGNLLRHIKL [46F_47H_49E_50V_52G_53A_54C_55F_67L_, Q9UKT9] | 2.22 | 2.25 | 1.49 | 0.274
FKCEVCGACFTQKGNLLRHIKL [46F_47K_49E_50V_52G_53A_54C_55F_67L_, Q9UKT9] | -0.0189 | -2.37 | -2.27 | -0.751
FGCEVCGACFTQKGNLLRHIKL [46F_47G_49E_50V_52G_53A_54C_55F_67L_, Q9UKT9] | 3.58 | 2.6 | 1.86 | 0.497

From the supplement of paper PMC12645437, “Orthogonal IMiD-Degron Pairs Induce Selective Protein Degradation in Cells” (ACS Chemical Biology, 2025)
